Active and inactive are the calls of the source. Unless noted, how the calls were made is not given here.
Tests used:
[1] = system: Wnt5a (protein binding on small-molecule microarray); test: Wnt5a binders on small-molecule microarray, primary screen, biophysical, 635/667 nm fluorescence (AID 1142); settings: 635 nm fluorescence, higher = more signal;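 further: fluorescence read at 667 nm with signal to noise per printed feature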
[2] = cell viability in Huh7 cells, primary screen, cytotoxicity control for HCV replication inhibitor project, CellTiter-Glo luminescence, basal, 48 h (AID 1143); settings: Huh7 HCV replicon, higher = more signal, called active from +8 up or from −8 down;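 further: Huh7 hepatoma cells carrying a hepatitis C replication reporter with no stimulus; test concentration not given here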
[3] = P. aeruginosa biofilm formation inhibitors, primary screen, PAO1 strain, BacTiter-Glo luminescence, LB-PBS (AID 1144); settings: 12 h, higher = more signal
[4] = CREB reporter modulators without forskolin, primary screen, cell-based, PC12, CRE-LacZ reporter, unstimulated (AID 1145); settings: no forskolin, luminescence, 4.5 h, higher = more signal, called active from +8 up or from −8 down
[5] = CREB reporter modulators under forskolin, primary screen, cell-based, PC12, CRE-LacZ reporter, forskolin-stimulated (AID 1146); settings: luminescence, 4.5 h, higher = more signal, called active from +8 up or from −8 down;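 further: PC12 cells with 6xCRE LacZ reporter stimulated by forskolin 10 µM; beta-galactosidase reporter signal reflecting CREB driven transcription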
[6] = biological target: Streptavidin (Streptomyces avidinii) (UniProt P22629); test: streptavidin binders on small-molecule microarray, primary screen, artefact control for SMM compound annotation, biophysical, 635/667 nm fluorescence (AID 1147); settings: streptavidin binding, higher = more signal;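 further: signal reflects streptavidin binding to arrayed compounds as a control protein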
[7] = small-molecule binders of probe aInhba, primary screen, biochemical, small-molecule microarray, 635/667 nm fluorescence (AID 1148); settings: higher = more signal;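 further: score merges 667nm spot fluorescence with signal-to-noise for antibody binding to printed compounds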
[8] = biological target: Torsin-1A (Homo sapiens) (UniProt O14656); test: torsin A binders from cell lysate, primary screen, small-molecule microarray, wild-type, 635/667 nm (AID 1149); settings: COS7 hTOR1A-WT lysate, 635 nm fluorescence, higher = more signal
[9] = biological target: Torsin-1A (Homo sapiens) (UniProt O14656); test: small-molecule binders of mutant TOR1A in lysate, primary screen, cell lysate, small-molecule microarray, COS7 lysate, 635/667 nm fluorescence (AID 1150); settings: COS7 hTOR1A mutant lysate, 635 nm fluorescence, higher = more signal;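 further: score pools 667 nm emission and signal to noise measuring lysate protein binding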
[10] = system: Sonic hedgehog protein (Shh); test: small-molecule binders of Shh protein, primary screen, biochemical, small-molecule microarray, 635/667 nm fluorescence (AID 1151); settings: small-molecule microarray binding, 635 nm fluorescence; higher = more signal;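 further: Shh protein binding to compounds spotted on small-molecule microarray slides; score combines spot fluorescence intensity with signal-to-noise across triplicate slides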
[11] = E. coli DRC41 culture turbidity changes, primary screen, E. coli filamentation inducer project, strain DRC41, OD650, 48 h (AID 1152);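 further: E. coli MC1000 strain DRC41 lacking acrAB efflux pump and sulA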; settings: E. coli DRC41 (acrAB sulA), higher = more signal, called active from +8 up or from −8 down
[12] = small-molecule binders of probe aLefty1, primary screen, biochemical, small-molecule microarray, 635/667 nm fluorescence (AID 1153); settings: higher = more signal;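 further: score merges spot fluorescence with signal-to-noise ratio from the scanned slide images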
[13] = PSAC antagonists in infected red cells, primary screen, cell-based, P. falciparum Indochina, OD700, 1 h (AID 1154); settings: P. falciparum Indochina infected RBC osmotic lysis, higher = more signal, called active from +8 up or from −8 down
[14] = PSAC antagonists in infected red cells, primary screen, cell-based, P. falciparum Indochina, OD700, 2 h (AID 1155);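 further: lysis reports solute entry through the parasite surface anion channel PSAC; channel blockers reduce lysis of infected cells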; settings: P. falciparum Indochina infected erythrocytes, osmotic lysis OD700; higher = more signal, called active from +8 up or from −8 down
[15] = osmotic lysis modulators in infected erythrocytes, primary screen, PSAC antagonist project, cell-based, P. falciparum Indochina, OD700, 3 h (AID 1156); settings: higher = more signal, called active from +8 up or from −8 down
[16] = PSAC antagonists in infected red cells, primary screen, cell-based, P. falciparum Indochina, OD700, 18 h (AID 1157); settings: P. falciparum Indochina infected erythrocytes, osmotic lysis OD700, 18 h; higher = more signal, called active from +8 up or from −8 down
[17] = modulators of S6 phosphorylation in cells, primary screen, cell-based, A549, cytoblot, luminescence, serum-stimulated (AID 1158); settings: A549 phospho-S6 cytoblot, 5 h, higher = more signal;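 further: serum-stimulated A549 lung adenocarcinoma cells; signal is phosphorylated S6 detected by cytoblot immunostaining with HRP secondary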
[18] = biological target: NADPH oxidase 2 (Homo sapiens) (UniProt P04839); test: NOX2-dependent H2O2 signal modulators, primary screen, NOX inhibitor project, cell-based, HEK293-NOX2, PMA-stimulated, Amplex Red fluorescence (AID 1159); settings: 45 min, higher = more signal, called active from +8 up or from −8 down; further: test concentration not given here
[19] = biological target: NADPH oxidase 4 (Homo sapiens) (UniProt Q9NPH5); test: NOX4-dependent H2O2 signal modulators, primary screen, NOX inhibitor project, cell-based, HEK293-NOX4, tetracycline-induced, Amplex Red fluorescence (AID 1160); settings: 45 min, higher = more signal, called active from +8 up or from −8 down
[20] = biological target: NADPH oxidase 5 (Homo sapiens) (UniProt Q96PH1); test: NOX5-dependent H2O2 signal modulators, primary screen, NOX inhibitor project, cell-based, HEK293-NOX5, Amplex Red fluorescence (AID 1161); settings: HEK293-NOX5, ionomycin, 45 min, higher = more signal
NADPH oxidase 5 (Homo sapiens), sequence (Q96PH1 whole entry, looked up): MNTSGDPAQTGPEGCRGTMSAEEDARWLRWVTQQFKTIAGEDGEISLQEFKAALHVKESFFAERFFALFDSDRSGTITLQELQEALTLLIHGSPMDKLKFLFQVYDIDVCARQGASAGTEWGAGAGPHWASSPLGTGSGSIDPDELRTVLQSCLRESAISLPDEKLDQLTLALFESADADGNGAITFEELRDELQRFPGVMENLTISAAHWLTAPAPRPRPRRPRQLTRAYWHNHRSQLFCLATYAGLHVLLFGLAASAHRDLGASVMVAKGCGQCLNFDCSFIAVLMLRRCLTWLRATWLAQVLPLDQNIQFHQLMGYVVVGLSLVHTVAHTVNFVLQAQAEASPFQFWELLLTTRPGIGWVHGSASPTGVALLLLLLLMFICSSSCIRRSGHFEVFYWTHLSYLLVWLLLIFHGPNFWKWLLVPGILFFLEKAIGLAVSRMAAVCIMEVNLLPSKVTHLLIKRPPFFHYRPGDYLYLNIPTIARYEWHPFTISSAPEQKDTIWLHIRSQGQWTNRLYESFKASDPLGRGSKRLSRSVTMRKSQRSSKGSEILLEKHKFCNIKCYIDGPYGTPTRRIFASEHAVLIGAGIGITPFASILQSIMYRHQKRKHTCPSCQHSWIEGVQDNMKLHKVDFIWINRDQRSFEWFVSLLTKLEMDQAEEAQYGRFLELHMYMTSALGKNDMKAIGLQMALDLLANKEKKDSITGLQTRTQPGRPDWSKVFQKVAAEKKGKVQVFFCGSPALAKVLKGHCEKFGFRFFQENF

Streptavidin (Streptomyces avidinii), sequence (P22629 whole entry, looked up): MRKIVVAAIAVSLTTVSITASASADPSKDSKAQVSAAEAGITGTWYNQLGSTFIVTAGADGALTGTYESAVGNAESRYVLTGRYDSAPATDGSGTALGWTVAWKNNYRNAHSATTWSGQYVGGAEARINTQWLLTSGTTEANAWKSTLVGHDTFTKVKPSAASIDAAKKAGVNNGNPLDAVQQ
NADPH oxidase 4 (Homo sapiens), sequence (Q9NPH5 whole entry, looked up): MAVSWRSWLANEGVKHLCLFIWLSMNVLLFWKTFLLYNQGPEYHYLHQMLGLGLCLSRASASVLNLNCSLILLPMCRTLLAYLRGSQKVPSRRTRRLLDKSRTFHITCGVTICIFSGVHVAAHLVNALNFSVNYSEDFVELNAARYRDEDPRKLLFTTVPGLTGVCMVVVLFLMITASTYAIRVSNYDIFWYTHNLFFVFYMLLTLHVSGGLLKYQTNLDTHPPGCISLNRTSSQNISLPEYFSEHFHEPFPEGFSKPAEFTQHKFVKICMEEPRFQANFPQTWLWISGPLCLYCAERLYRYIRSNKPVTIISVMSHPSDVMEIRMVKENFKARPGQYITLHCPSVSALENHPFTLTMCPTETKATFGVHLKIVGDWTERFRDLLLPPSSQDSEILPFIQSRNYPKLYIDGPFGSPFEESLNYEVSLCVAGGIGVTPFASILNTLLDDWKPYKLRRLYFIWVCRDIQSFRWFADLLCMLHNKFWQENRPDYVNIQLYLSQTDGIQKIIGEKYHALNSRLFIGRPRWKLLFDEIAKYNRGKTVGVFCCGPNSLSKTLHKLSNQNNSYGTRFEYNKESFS
NADPH oxidase 2 (Homo sapiens), sequence (P04839 whole entry, looked up): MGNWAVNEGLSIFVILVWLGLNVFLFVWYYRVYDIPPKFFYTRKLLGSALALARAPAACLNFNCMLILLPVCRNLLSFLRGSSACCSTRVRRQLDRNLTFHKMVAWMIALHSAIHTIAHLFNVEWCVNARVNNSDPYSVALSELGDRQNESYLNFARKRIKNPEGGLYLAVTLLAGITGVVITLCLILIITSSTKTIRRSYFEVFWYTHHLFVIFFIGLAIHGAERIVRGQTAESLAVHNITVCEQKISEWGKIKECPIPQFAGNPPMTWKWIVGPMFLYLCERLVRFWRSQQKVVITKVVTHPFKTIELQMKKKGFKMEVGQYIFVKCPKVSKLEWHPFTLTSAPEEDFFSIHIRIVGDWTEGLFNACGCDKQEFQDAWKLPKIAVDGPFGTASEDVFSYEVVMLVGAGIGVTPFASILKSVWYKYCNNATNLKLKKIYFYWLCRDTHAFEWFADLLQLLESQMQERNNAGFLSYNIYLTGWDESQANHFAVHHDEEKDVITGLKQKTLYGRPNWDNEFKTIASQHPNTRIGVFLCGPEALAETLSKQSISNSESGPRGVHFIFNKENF
Torsin-1A (Homo sapiens), sequence (O14656 whole entry, looked up): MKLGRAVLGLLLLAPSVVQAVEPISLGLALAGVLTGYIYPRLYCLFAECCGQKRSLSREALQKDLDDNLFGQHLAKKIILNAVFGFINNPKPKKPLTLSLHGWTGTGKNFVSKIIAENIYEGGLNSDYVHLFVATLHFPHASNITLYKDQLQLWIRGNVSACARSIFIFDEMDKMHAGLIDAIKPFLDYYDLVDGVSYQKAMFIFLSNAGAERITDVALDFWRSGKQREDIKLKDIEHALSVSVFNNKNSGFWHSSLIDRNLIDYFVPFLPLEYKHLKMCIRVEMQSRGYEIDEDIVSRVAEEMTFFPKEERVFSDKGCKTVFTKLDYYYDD

Structure (SMILES) | composite z-score [1] | z-score [2] | z-score [3] | z-score [4] | z-score [5] | composite z-score [6] | composite z-score [7] | composite z-score [8] | composite z-score [9] | composite z-score [10] | z-score [11] | composite z-score [12] | z-score [13] | z-score [14] | z-score [15] | z-score [16] | z-score [17] | z-score [18] | z-score [19] | z-score [20]
O=C(NCC(O)CO)[C@@]1(CCS(=O)(=O)c2ccccc2)COC(c2ccc(OCCCO)cc2)=N1 (stereo not given in full) | 0.556 | -1.2 (inactive) | 0.063 (inactive) | 0.33 (inactive) | 0.0138 (inactive) | 0.985 | 0.228 | 1.13 | 1.91 | -0.504 | 0.457 (inactive) | 0.467 | 29.3 (active) | 22.3 (active) | 1.7 (inactive) | 2.91 (inactive) | -0.245 | 0.299 (inactive) | 1.77 (inactive) | 1.51
COC(=O)[C@@]1(Cc2ccccc2)[C@H]2c3cc(C(=O)N(C)C)n(CCn4cc([N+](=O)[O-])nc4C)c3C[C@H]2CN1C(=O)c1ccccc1 | 0.192 | -0.65 (inactive) | 0.331 (inactive) | -0.379 (inactive) | 1.45 (inactive) | 0.287 | -0.147 | 0.614 | 0.464 | 0.383 | -0.566 (inactive) | 0.0249 | -0.25 (inactive) | -0.949 (inactive) | -0.513 (inactive) | -0.956 (inactive) | 1.18 | 0.635 (inactive) | 1.24 (inactive) | -1.65
O=C1[C@@H]2[C@@H](CC(COc3ccccc3)=C3[C@@H](CCc4ccccc4)OB(O)C[C@@H]32)C(=O)N1Cc1ccccc1 | -0.0294 | -1.91 (inactive) | 0.132 (inactive) | 1.94 (inactive) | -1.12 (inactive) | 0.376 | -0.0161 | 0.0258 | 0.256 | 0.919 | -1.45 (inactive) | 0.0089 | 11.2 (active) | 2.04 (inactive) | -0.791 (inactive) | 0.82 (inactive) | 0.17 | -0.0449 (inactive) | -0.128 (inactive) | -0.199
[N-]=[N+]=NCc1ccccc1[C@@H]1OC(c2ccc(OCCCO)cc2)=N[C@]1(Cc1ccccc1)C(=O)NCCN1CCOCC1 | 0.629 | -2.31 (inactive) | 0.0636 (inactive) | 2.76 (inactive) | -0.808 (inactive) | 0.686 | 0.386 | 0.0739 | 0.818 | 0.0392 | 0.745 (inactive) | 0.345 | 18 (active) | 3.55 (inactive) | 1.97 (inactive) | 1.13 (inactive) | -0.408 | -3.16 (inactive) | 2.14 (inactive) | 0.838
O=C(O)[C@H]1C[C@H]2C(=O)N[C@@H](Cc3ccccc3)C(=O)N2[C@H]1c1cccc(OCCO)c1 | 0.223 | -0.6 (inactive) | 0.28 (inactive) | 1.23 (inactive) | -0.178 (inactive) | 0.105 | 0.0663 | 1.42 | 1.71 | 1.9 | 0.262 (inactive) | 0.121 | 4.38 (inactive) | 0.547 (inactive) | -2.49 (inactive) | 0.204 (inactive) | 0.146 | -3.4 (inactive) | -4.87 (inactive) | -2.33
CCOC(=O)C1=CCN(S(=O)(=O)c2ccc(C)cc2)C1c1ccccc1 (stereo not given) | 0.0881 | -3.3 (inactive) | 0.498 (inactive) | -0.284 (inactive) | -1.12 (inactive) | 0.388 | 0.141 | 0.355 | 0.302 | 0.598 | -1.44 (inactive) | 0.121 | 3.1 (inactive) | 0.8 (inactive) | -0.451 (inactive) | 0.806 (inactive) | -0.489 | 0.532 (inactive) | -1.38 (inactive) | -0.86
C=CCNC(=O)[C@@H]1[C@H]2C(=O)O[C@H](c3ccccc3)[C@H](c3ccccc3)N2[C@H](c2ccc(O)cc2)[C@@]12C(=O)Nc1ccc(C#CCC(C(=O)OC)C(=O)OC)cc12 | 0.0513 | -5.09 (inactive) | -1.02 (inactive) | -0.608 (inactive) | -0.746 (inactive) | 0.138 | -0.018 | 0.131 | 1.76 | 0.8 | -0.482 (inactive) | -0.0544 | 5.99 (inactive) | 0.792 (inactive) | 2.3 (inactive) | 0.319 (inactive) | -0.45 | 1.97 (inactive) | 0.448 (inactive) | 1.25
CCCNC(=O)[C@@]1(Sc2ccc(C)cc2)CC(=O)N(C(C)C)[C@@H]1c1ccc(CO)cc1I | -0.272 | -1.07 (inactive) | 0.767 (inactive) | -0.412 (inactive) | 0.892 (inactive) | -1 | -0.186 | 0.0671 | 0.157 | -0.42 | -0.236 (inactive) | -0.0046 | 5.82 (inactive) | 0.424 (inactive) | 0.0627 (inactive) | 0.108 (inactive) | -0.198 | 2.46 (inactive) | -2.43 (inactive) | 0.276

— PubChem BioAssay
